# Active and inactive are the calls of the source. How the source made its calls: active means hit-call score of the fitted dose curve at least 0.9, where 1 is the maximum; inactive means score below 0.9.
# Read-out: E-selectin (Homo sapiens) (UniProt P16581)
# Assay: BSK_3C_Eselectin: BioMAP Diversity Plus: 3C Assay for Eselectin Biomarker Activity (AID 2283015)
# Conditions: primary human endothelial cells (HUVEC); actives raise or lower the signal
# Procedure: BSK_3C is a cell-based, multiplexed-readout assay that uses umbilical vein endothelium, a human vascular primary cell, with measurements taken at 24 hours after chemical dosing in a 96-well plate.BSK_3C_Eselectin is an assay component measured in the BSK_3C assay. It measures E-selectin antibody related to regulation of gene expression using ELISA technology.Data from the assay component BSK_3C_Eselectin was analyzed into 1 assay endpoint. This assay endpoint, BSK_3C_Eselectin, was analyzed with bidirectional fitting relative to DMSO as the negative control and baseline of activity. Using a type of binding reporter, gain or loss-of-signal activity can be used to understand changes in the signaling as they relate to the gene SELE. Furthermore, this assay endpoint can be referred to as a primary readout, because this assay has produced multiple assay endpoints where this one serves a signaling function. To generalize the intended target to other relatable targets, this assay endpoint is annotated to the cell adhesion molecules intended target family, where the subfamily is selectins.
# The levels of cell surface (or secreted, indicated by the prefix "s") biomarker endpoints were measured by ELISA. Overt cytotoxicity to cells in confluent adherent cultures (all systems other than the BT system) was assessed by measuring total protein levels using sulforhodamine B (SRB) staining in parallel cultures at the time of biomarker measurements, indicated as SRB endpoints. For proliferation assays for adherent cell types, individual cell types are cultured at sub-confluence and relative cell numbers quantified by SRB staining at time points optimized for each system (48 h: 3C and CASM3C systems; 72 h: BT and HDF3CGF systems; 96 h: SAg system). SRB was performed by staining cells with 0.1% SRB after fixation with 10% TCA and reading wells at 560 nm.Viability and proliferation of PBMC (T cells) was quantified by Alamar Blue reduction for the SAg and BT systems. For PBMC viability (referred to as PBMC Cytotoxicity within the assay endpoint names), cells were plated (75,000/well in a 96-well plate) and then chemical samples added for 1 h before addition of activators, SEB and TSST-1 (20 ng/mL final concentration each). Cells were incubated for 90 h. Then, Alamar Blue (20 uL/well) (Invitrogen, Cat DAL1100) was added for 6 h, and the plates were read with a fluorescence microplate reader at 546/580 nm (excitation/emission). For PBMC proliferation, cells were plated and activated as above but incubated for only 16 h prior to addition of Alamar Blue. Plates were read after 6 h.
# Chain of E-selectin (Homo sapiens) (P16581 whole entry, looked up): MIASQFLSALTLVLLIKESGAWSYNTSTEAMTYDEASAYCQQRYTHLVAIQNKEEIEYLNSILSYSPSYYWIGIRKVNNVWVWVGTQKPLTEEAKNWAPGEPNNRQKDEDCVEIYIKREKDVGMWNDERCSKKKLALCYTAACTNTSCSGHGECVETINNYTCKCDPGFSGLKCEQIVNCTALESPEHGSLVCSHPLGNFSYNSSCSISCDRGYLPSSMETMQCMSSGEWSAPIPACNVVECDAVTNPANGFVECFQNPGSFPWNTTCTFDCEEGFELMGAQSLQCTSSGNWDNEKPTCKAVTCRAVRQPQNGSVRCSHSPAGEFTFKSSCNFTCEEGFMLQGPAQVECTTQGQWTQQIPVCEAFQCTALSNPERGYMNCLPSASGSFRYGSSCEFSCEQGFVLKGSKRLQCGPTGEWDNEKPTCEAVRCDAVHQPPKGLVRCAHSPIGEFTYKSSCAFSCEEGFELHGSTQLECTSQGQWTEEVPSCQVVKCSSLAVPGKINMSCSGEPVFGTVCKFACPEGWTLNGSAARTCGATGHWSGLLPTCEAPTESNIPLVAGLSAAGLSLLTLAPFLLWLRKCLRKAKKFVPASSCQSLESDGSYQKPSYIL
Compound,outcome,AC50
CCOc1cccc(C2(N3CCN(c4ccccc4)CC3)CCC(C)CC2)c1 (stereo not given),inactive,–
CCNS(=O)(=O)C(F)(F)C(F)(F)C(F)(F)C(F)(F)C(F)(F)C(F)(F)C(F)(F)C(F)(F)F,inactive,–
CCCCCCCCn1sccc1=O,–,12.6 µM (active)
Clc1ccc(Cl)c(Cl)c1,inactive,–
CN(C)C(=O)Nc1ccc(Cl)cc1,inactive,–
CC(C)COC(=O)c1ccccc1C(=O)OCC(C)C,–,28.8 µM (active)
[O-][Cl+]O,inactive,–
Cc1ccc(N=C=O)cc1N=C=O,inactive,–
CCC(C)c1ccc(O)cc1 (stereo not given),inactive,–
CC(C)N(Cc1ccccc1)C(=O)C(C)(C)C,inactive,–
Nc1ccc(Cc2ccc(N)cc2)cc1,inactive,–
O=[N+]([O-])C(Br)(CO)CO,–,32.6 µM (active)
Cc1ccc([N+](=O)[O-])cc1,inactive,–
CC(C)(OOC(C)(C)c1ccccc1)c1ccccc1,–,26.1 µM (active)
C=CCc1ccc2c(c1)OCO2,inactive,–
Nc1ccc(N=Nc2ccccc2)cc1,inactive,–
Nc1ccc([N+](=O)[O-])cc1,inactive,–
CS(=O)(=O)NC(=O)c1cc(Oc2ccc(C(F)(F)F)cc2Cl)ccc1[N+](=O)[O-],inactive,–
Cc1ccc(N)c(N)c1,–,6.22 µM (active)
CNC(=O)Oc1cccc2c1OC(C)(C)C2,inactive,–

Compound,outcome,AC50
Brc1ccc(Oc2ccccc2)cc1,–,30.9 µM (active)
Nc1cc(Cl)cc(C(=O)O)c1Cl,inactive,–
OCCCl,inactive,–
N#CC(Br)(Br)C(N)=O,inactive,–
CO[C@@H]1[C@H](OC(=O)NC(=O)CCl)CC[C@]2(CO2)[C@H]1[C@@]1(C)O[C@@H]1CC=C(C)C,–,5.16 µM (active)
Nc1ccc(Cl)cc1N,–,3.48 µM (active)
COP(=S)(OC)SCN1C(=O)c2ccccc2C1=O,inactive,–
Oc1ccccc1Cl,inactive,–
Nc1ccc(Oc2ccc(N)cc2)cc1,inactive,–
O=C(N[C@H](c1ccccc1)[C@@H]1CN2CCC1CC2)c1c(Cl)ccc(C(F)(F)F)c1Cl,inactive,–
OCCOCCO,inactive,–
O=P(OCCCl)(OCCCl)OCCCl,inactive,–
COc1cc(C=O)cc2c1[C@H](COC(N)=O)[C@]1(OC(C)=O)ON2C[C@H]2[C@@H]1N2C(C)=O,–,10.8 µM (active)
Oc1ccc2ccc3cccc4ccc1c2c34,–,29.9 µM (active)
CCCSC(=O)N(CCC)CCC,inactive,–
N#CC(Br)Br,inactive,–
CCCCOC(=O)c1ccccc1C(=O)OCc1ccccc1,inactive,–
Clc1ccc(C(c2ccc(Cl)cc2)C(Cl)(Cl)Cl)cc1,–,29.2 µM (active)
CCCCC(CC)COC(=O)c1ccc(C(=O)OCC(CC)CCCC)c(C(=O)OCC(CC)CCCC)c1 (stereo not given),inactive,–
C[C@]12C=CC3=C4CCC(=O)C=C4CC[C@H]3[C@@H]1CC[C@@H]2O,–,9.4 µM (active)

# Reference: PubChem BioAssay (EPA / NIEHS)
